Bioassay records (PubChem)
FGF22 binding: shifts melting point of recombinant human FGF22; actives 1.5% (n = 340,000); recombinant FGF22 thermal shift, SYPRO orange fluorescence; percent of sucrose octasulfate shift, DMSO zero; AID 651658; activity (Tm shift, normalised), % at 9.99 µM; Q9HCT0;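 active means mean Tm shift, scaled 0 neutral to 100 positive control, at about 1.3% or above, every replicate too, limit read from the data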
ERAP1 HTS inh: inhibitors of human ERAP1 aminopeptidase | recombinant ERAP1, Leu-AMC fluorescence, 60 min | inhibition, % at 10.7 µM | actives 0.15% (n = 340,000) | AID 652197;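 active means mean replicate inhibition of at least 30%, or all replicates individually reaching that 30% level; inactive means mean below 30% and not every replicate reaching it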;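 further: 0% = neutral control wells and 100% = L-leucinethiol positive control wells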
Casp6 inh: blocks human caspase-6 cleavage activity. actives 0.53% (n = 350,000). inhibition, % at 12.5 µM. AID 686996. purified caspase-6, Z-VEID-R110 cleavage fluorescence;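 active means mean inhibition across replicates at least about 35%, with every replicate also reaching that limit, limit read from the data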;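 further: 0% = median of neutral control wells and 100% = no fluorescence left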
Target sequence (P55212 24-179 limits assumed): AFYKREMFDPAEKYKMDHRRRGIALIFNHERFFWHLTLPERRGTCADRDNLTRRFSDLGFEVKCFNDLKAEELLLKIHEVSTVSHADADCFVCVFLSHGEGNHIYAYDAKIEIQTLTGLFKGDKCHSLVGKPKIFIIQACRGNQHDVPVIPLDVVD
Target sequence (P55212 194-293 limits assumed): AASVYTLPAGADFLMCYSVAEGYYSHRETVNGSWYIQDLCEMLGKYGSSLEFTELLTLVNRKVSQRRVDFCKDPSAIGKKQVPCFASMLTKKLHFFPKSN
SIRT5 block: sirtuin-5 (human) deacylase inhibition. Q9NXA8. Purified SirT5, succinyl-peptide AMC, trypsin-coupled fluorescence. inhibition, % at 15 µM. actives 1.1% (n = 330,000). AID 652115; in the data active means inhibition above about 15%
* = called active by the depositor. An excerpt weighted towards active compounds, which were near 3.1% of everything screened.

`O=C(CCN1CCCCC1)N[C@H]1C=C[C@@H](CC(=O)N2CCC(Cc3ccccc3)CC2)O[C@@H]1CO` gave FGF22 binding 0, ERAP1 HTS inh -1, Casp6 inh -1 and SIRT5 block 1.
CCCCn1c(N)c(N(CC(C)C)C(=O)c2cc(-c3ccco3)nc3ccccc23)c(=O)[nH]c1=O was read as FGF22 binding 0, ERAP1 HTS inh 1, Casp6 inh 39* and SIRT5 block 1.
For COCCCNC(=O)CCc1nnc2ccc(N3CCC(C)CC3)nn12 the results were FGF22 binding 0, ERAP1 HTS inh -5, Casp6 inh -6 and SIRT5 block 0.
Cc1ccc(-n2nnnc2SCC(=O)Nc2sc(C)c(C)c2C#N)cc1C was read as FGF22 binding 0, ERAP1 HTS inh 2, Casp6 inh -2 and SIRT5 block -1.
COCC(=O)N(C)C[C@H]1Oc2ncc(C3=CCCC3)cc2C(=O)N([C@H](C)CO)C[C@H]1C was read as FGF22 binding 0, ERAP1 HTS inh 0, Casp6 inh -1 and SIRT5 block -5.
COc1ccc2c3c(n(C)c2c1)[C@@H](CO)N(C(=O)C1CC1)CC31CN(C(=O)CN(C)C)C1 was read as FGF22 binding 0, ERAP1 HTS inh 1, Casp6 inh 4 and SIRT5 block -2.
COc1ccc(CNC(=O)C(c2ccco2)N(C(=O)Cc2cccs2)c2cccnc2)cc1 (stereo not given) was read as FGF22 binding 0, ERAP1 HTS inh 1, Casp6 inh 6 and SIRT5 block 35*.
Screening CNC[C@H]1Oc2c(NC(=O)Nc3ccc(C(F)(F)F)cc3)cccc2C(=O)N([C@@H](C)CO)C[C@@H]1C returned FGF22 binding 0, ERAP1 HTS inh -31, Casp6 inh 1 and SIRT5 block 2.
Screening Cc1onc(NC(=O)NC(=O)c2c(F)cccc2Cl)c1Br returned FGF22 binding 0, ERAP1 HTS inh -1, Casp6 inh 76* and SIRT5 block -4.
`CCCc1nn2c(=O)cc(CSCC(=O)Nc3ccc(C)cc3)nc2s1` gave FGF22 binding 0, ERAP1 HTS inh -1, Casp6 inh 1 and SIRT5 block 36*.
`CCCOc1ccc(C(CC(=O)O)NC(=O)c2sc3ccccc3c2Cl)cc1` (stereo not given) gave FGF22 binding 43*, ERAP1 HTS inh 4, Casp6 inh 0 and SIRT5 block -2.
For CN1CCN(CCCN(Cc2ccco2)C(=S)Nc2ccc(Cl)cc2)CC1 the results were FGF22 binding 43*, ERAP1 HTS inh 2, Casp6 inh -28 and SIRT5 block -3.
Screening CCc1c(C)[nH]n(-c2nc(-c3ccccc3)cs2)c1=O returned FGF22 binding 0, ERAP1 HTS inh 9, Casp6 inh -16 and SIRT5 block 1.
`Cc1ccc(S(=O)(=O)Nc2ccc3c(c2)CC(=O)N([C@H](C)CO)C[C@H](C)[C@@H](CN(C)S(=O)(=O)c2c(C)noc2C)O3)cc1` gave FGF22 binding 0, ERAP1 HTS inh -1, Casp6 inh -1 and SIRT5 block 16*.
For COc1cccc(C(=O)Nc2ccc3c(c2)C(=O)N(C)C[C@@H](OC)[C@@H](C)CN(CCc2ccccc2)[C@@H](C)CO3)c1 the results were FGF22 binding 0 and SIRT5 block 15*.
CCCNC(=O)C[C@@H]1CC[C@H]2[C@@H](COc3ccc(NC(=O)NCCC)cc3C(=O)N2C)O1 was read as ERAP1 HTS inh -1, Casp6 inh 2 and SIRT5 block 10.
Screening Cc1cc(OCC(=O)Nc2cnn(CCCC(=O)O)c2)ccc1[N+](=O)[O-] returned FGF22 binding 0, ERAP1 HTS inh 0, Casp6 inh 0 and SIRT5 block -1.
For CC(C)(C)c1[nH]nc2c1C(c1ccco1)C(C#N)=C(N)O2 (stereo not given) the results were FGF22 binding 44*, ERAP1 HTS inh -2, Casp6 inh -1 and SIRT5 block 1.
CCOC(=O)C1=C(C)NC(=S)NC1c1ccsc1 (stereo not given) was read as FGF22 binding 43*, ERAP1 HTS inh -3, Casp6 inh 1 and SIRT5 block -2.
Screening CC(C)(C)[S@](=O)N1Cc2cc(C(=O)NCCc3ccncc3)nc(-c3cccc(-c4ccncc4)c3)c2[C@@H]1CCO returned FGF22 binding 0, ERAP1 HTS inh -1, Casp6 inh -3 and SIRT5 block -6.
`Cc1noc(C)c1NC(=O)Nc1ccc2c(c1)C(=O)N([C@H](C)CO)C[C@H](C)[C@@H](CN(C)C(=O)Nc1ccc(C(F)(F)F)cc1)OCCCC[C@H](C)O2` gave FGF22 binding 0, ERAP1 HTS inh 0, Casp6 inh 0 and SIRT5 block 21*.
For COc1ccc(S(=O)(=O)N(C)C[C@@H]2OCCCC[C@H](C)Oc3ccc(NC(=O)Nc4ccc(F)cc4)cc3C(=O)N([C@@H](C)CO)C[C@H]2C)cc1 the results were FGF22 binding 0, ERAP1 HTS inh 1, Casp6 inh 2 and SIRT5 block 13.
